In PubChem BioAssay (EPA / NIEHS):
Several values for one entry are separate records, joined by “and”; a condition that tells them apart may be missing. Identical values can stand only once. More than one record can exist for a structure, and the calls need not agree. Activity calls are given as the source filed them. How the source made its calls: active means hit-call score of the fitted dose curve at least 0.9, where 1 is the maximum; inactive means score below 0.9.

test: ATG_ISRE_CIS: Attagene CIS-FACTORIAL HepG2 Assay for human Interferon Regulatory Factor 1 (IRF1) binding to an Interferon-Stimulated Response Element (ISRE) (AID 2282948); details: HepG2 ISRE cis-reporter (Attagene), mRNA transcription readout; actives raise or lower the signal
Description: ATG_CIS is a cell-based, multiplexed-readout assay that uses HepG2, a human liver cell line, with measurements taken at 24 hours after chemical dosing in a 24-well plate.ATG_ISRE_CIS is one of 52 assay component(s) measured or calculated from the ATG_CIS assay. It is designed to make measurements of mRNA induction, a form of inducible reporter, as detected with fluorescence intensity signals by Reverse transcription polymerase chain reaction (RT-PCR) and Capillary electrophoresis technology.Data from the assay component ATG_ISRE_CIS was analyzed into 1 assay endpoint. This assay endpoint, ATG_ISRE_CIS, was analyzed with bidirectional fitting relative to DMSO as the negative control and baseline of activity. Using a type of inducible reporter, measures of mRNA for gain or loss-of-signal activity can be used to understand the reporter gene at the transcription factor-level as they relate to the gene IRF1. Furthermore, this assay endpoint can be referred to as a primary readout, because this assay has produced multiple assay endpoints where this one serves a reporter gene function. To generalize the intended target to other relatable targets, this assay endpoint is annotated to the dna binding intended target family, where the subfamily is interferon regulatory factors.
Human liver HepG2 cells are transiently transfected with multiple reporter transcription units (MRTUs) in 6-well plates using FuGene 6 reagent (Roche; 3 ml FuGene/1 mg DNA). The MRTU constructs are regulated by a cis-regulating element (promoter). […] A major difference between the CIS and TRANS system is that in CIS activities of endogenous TFs are measured, whereas the TRANS assay evaluates changes in activities of exogenous, chimeric NR-Gal4 proteins. […] At the end of 24 hour incubation, total RNA was isolated using TriZol reagent (Invitrogen). The isolated RNA is then reverse-transcribed using oligo(dT) primer and Mo-MLV reverse transcriptase (Invitrogen) with DNAse I (Ambion) treatment for 30 min. The one-tenth of the produced cDNA was amplified by PCR using Taq DNA polymerase (Invitrogen) and two reporter sequence-specific primers. The PCR products were fluorescently labeled by primer extension with 6-arboxyfluorescein (6-FAM) 5'-labeled reporter sequence-specific primer (2 min at 95 C, 20 s at 68 C and 10 min at 72 C) and these products were digested with 5U of HpaI (New England Biolabs) for 2h at 37 C. The fragments were purified using Qiaquick PCR columns (Qiagen), analyzed on an ABI 3130xL genetic analyzer (Applied Biosystems) with peak positions identified by using a set of X-rhodamine (ROX)-labeled MapMarker1000 molecular weight standards (BioVentures). The raw capillary electrophoresis data was processed using Attagraph software (Attagene).

| Structure (SMILES) | outcome | AC50 |
| --- | --- | --- |
| O=S(=O)(O)C(F)(F)C(F)(F)C(F)(F)C(F)(F)C(F)(F)C(F)(F)C(F)(F)C(F)(F)F | inactive |  |
| O=C(NC(=O)c1c(F)cccc1F)Nc1ccc(OC(F)(F)C(F)OC(F)(F)F)c(Cl)c1 (stereo not given) | inactive |  |
| COc1nn(CSP(=S)(OC)OC)c(=O)s1 | inactive |  |
| C#CCN1C(=O)COc2cc(F)c(N3C(=O)C4=C(CCCC4)C3=O)cc21 | inactive |  |
| ClC1C(Cl)C(Cl)C(Cl)C(Cl)C1Cl (stereo not given) | inactive | 161 µM (active) and 58.2 µM (active) |
| O=C1c2ccccc2C(=O)N1SC(Cl)(Cl)Cl | inactive |  |
| C[C@H]1[C@H](c2ccc(Cl)cc2)SC(=O)N1C(=O)NC1CCCCC1 | inactive |  |
| CCCN(CCC)c1c([N+](=O)[O-])cc(C(F)(F)F)cc1[N+](=O)[O-] | inactive |  |
| CCN(CC)C(=O)SCc1ccc(Cl)cc1 | inactive |  |
| Cc1[nH]c(=O)n(C(C)(C)C)c(=O)c1Cl | inactive |  |
| CNC(=O)Oc1ccccc1OC(C)C | inactive |  |
| O=C(Nc1ccccc1)Nc1cnns1 | inactive |  |
| CC(C)OC(=O)Nc1cccc(Cl)c1 | inactive |  |
| CNC(=O)CSP(=S)(OC)OC | inactive |  |
| Oc1cc(Cl)ccc1Oc1ccc(Cl)cc1Cl | inactive | 13.5 µM (active) [middle of 4 runs] |
| Oc1ccc(Cl)cc1Cc1ccccc1 | inactive |  |
| CCS(=O)(=O)c1cccnc1S(=O)(=O)NC(=O)Nc1nc(OC)cc(OC)n1 | inactive |  |
| CCOc1nc(NC)nc(NC(=O)NS(=O)(=O)c2ccccc2C(=O)OC)n1 | inactive |  |
| CC(C)(C)C(O)/C(=C\c1ccc(Cl)cc1Cl)n1cncn1 (stereo not given) | inactive |  |

| Structure (SMILES) | outcome | AC50 |
| --- | --- | --- |
| CN1CSC(=S)N(C)C1 | inactive |  |
| O=C(O)C(F)(F)C(F)(F)C(F)(F)C(F)(F)C(F)(F)C(F)(F)C(F)(F)F | inactive |  |
| CC(C)(C)C(O)C(Oc1ccc(Cl)cc1)n1cncn1 (stereo not given) | inactive |  |
| [2H]C1([2H])[n+]2ccccc2-c2cccc[n+]2C1([2H])[2H] | inactive |  |
| COC(=O)c1ccccc1CS(=O)(=O)NC(=O)Nc1nc(OC)cc(OC)n1 | inactive |  |
| CNC(=O)Oc1cccc(N=CN(C)C)c1 | inactive |  |
| COP(=S)(OC)Oc1ccc([N+](=O)[O-])cc1 | inactive |  |
| O=C(O)CCCOc1ccc(Cl)cc1Cl | inactive |  |
| COC(=O)c1ccccc1S(=O)(=O)NC(=O)N(C)c1nc(C)nc(OC)n1 | inactive |  |
| CC(C)N(C(=O)COc1nnc(C(F)(F)F)s1)c1ccc(F)cc1 | inactive |  |
| CC[C@H](C)[C@H]1O[C@]2(C=C[C@@H]1C)C[C@@H]1C[C@@H](C/C=C(\C)[C@@H](O[C@H]3C[C@H](OC)[C@@H](O[C@H]4C[C@H](OC)[C@@H](O)[C@H](C)O4)[C@H](C)O3)[C@@H](C)/C=C/C=C3\CO[C@@H]4[C@H](O)C(C)=C[C@@H](C(=O)O1)[C@]34O)O2 (tested in a mixture with another compound) | inactive |  |
| O=[N+]([O-])/N=C1\NCCN1Cc1ccc(Cl)nc1 | inactive |  |
| CC1(c2ccc(Oc3ccccc3)cc2)OC(=O)N(Nc2ccccc2)C1=O (stereo not given) | inactive |  |
| CCC(C)Nc1c([N+](=O)[O-])cc(C(C)(C)C)cc1[N+](=O)[O-] (stereo not given) | inactive |  |
| O=[N+]([O-])c1c(Cl)c(Cl)c(Cl)c(Cl)c1Cl | inactive |  |
| CCCN(CCOc1c(Cl)cc(Cl)cc1Cl)C(=O)n1ccnc1 | inactive |  |
| COc1cc(OC)nc(NC(=O)NS(=O)(=O)c2cc(NC=O)ccc2C(=O)N(C)C)n1 | inactive |  |
| N#CN | inactive |  |
| Clc1ccccc1-c1nnc(-c2ccccc2Cl)nn1 | inactive |  |
